Common to all, as to experiment: DAPPL (digital affinity profiling via proximity ligation, sequencing); 10 mM Tris-HCl pH 7.5, 50 mM NaCl, 1 mM DTT, 4% glycerol, room temperature, 30 min; GST-TFs on glutathione beads, 16-mer random dsDNA library, 0.1% formaldehyde crosslink after washing; high values mean tight binding
The target in one assay is T1, FLI1 (Homo sapiens, UniProt Q01543 1-452).
T1 sequence: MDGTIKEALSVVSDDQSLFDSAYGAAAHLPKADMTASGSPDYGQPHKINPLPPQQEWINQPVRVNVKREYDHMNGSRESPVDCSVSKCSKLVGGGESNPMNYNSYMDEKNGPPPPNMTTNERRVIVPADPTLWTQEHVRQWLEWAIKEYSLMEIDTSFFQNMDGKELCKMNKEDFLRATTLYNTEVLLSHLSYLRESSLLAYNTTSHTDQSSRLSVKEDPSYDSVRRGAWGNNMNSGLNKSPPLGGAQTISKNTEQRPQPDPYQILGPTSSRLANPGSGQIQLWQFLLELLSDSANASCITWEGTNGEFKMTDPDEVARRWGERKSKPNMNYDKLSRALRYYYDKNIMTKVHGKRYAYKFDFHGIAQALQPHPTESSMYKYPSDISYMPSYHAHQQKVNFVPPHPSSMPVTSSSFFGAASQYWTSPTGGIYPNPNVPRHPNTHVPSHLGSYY
As to conditions: protein: recombinant; tags: N-terminal GST; dsDNA, one strand shown. The essentials:
(§1)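 Sequencing on an Illumina NextSeq500 followed washing, crosslinking with 0.1% formaldehyde, proximity ligation (BsaI/T4 ligase, 1 h, 37 °C) and PCR amplification of pools that had been incubated for 30 min at room temperature with 200 nmole of a random double-stranded 16-mer DNA library in Tris/NaCl/DTT/glycerol buffer. Each pool held DNA-barcoded human transcription factors, expressed in yeast as GST fusions and captured on glutathione beads, plus a tag-only sample. Binding signal is a hexamer's read frequency for a factor divided by its frequency in the tag-only sample.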

For the next assay, the target named is T2, ELK1 (Homo sapiens, UniProt P19419 1-428).
T2 sequence: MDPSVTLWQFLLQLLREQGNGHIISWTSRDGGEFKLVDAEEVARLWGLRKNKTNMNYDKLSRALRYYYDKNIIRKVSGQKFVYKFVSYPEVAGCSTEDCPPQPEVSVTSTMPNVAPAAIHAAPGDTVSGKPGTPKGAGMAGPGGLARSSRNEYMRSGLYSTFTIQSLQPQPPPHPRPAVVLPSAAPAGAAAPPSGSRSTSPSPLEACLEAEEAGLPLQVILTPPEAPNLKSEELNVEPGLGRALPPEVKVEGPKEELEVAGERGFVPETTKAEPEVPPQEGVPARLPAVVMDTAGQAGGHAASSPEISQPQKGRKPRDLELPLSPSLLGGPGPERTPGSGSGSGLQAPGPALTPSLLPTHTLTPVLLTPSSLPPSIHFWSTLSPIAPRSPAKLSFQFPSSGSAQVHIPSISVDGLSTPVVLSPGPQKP
To be noted: protein: recombinant; tags: N-terminal GST; dsDNA, one strand shown. In a few lines: as §1

A further assay deals with T3, GABPA (Homo sapiens, UniProt Q06546 1-454).
T3 sequence: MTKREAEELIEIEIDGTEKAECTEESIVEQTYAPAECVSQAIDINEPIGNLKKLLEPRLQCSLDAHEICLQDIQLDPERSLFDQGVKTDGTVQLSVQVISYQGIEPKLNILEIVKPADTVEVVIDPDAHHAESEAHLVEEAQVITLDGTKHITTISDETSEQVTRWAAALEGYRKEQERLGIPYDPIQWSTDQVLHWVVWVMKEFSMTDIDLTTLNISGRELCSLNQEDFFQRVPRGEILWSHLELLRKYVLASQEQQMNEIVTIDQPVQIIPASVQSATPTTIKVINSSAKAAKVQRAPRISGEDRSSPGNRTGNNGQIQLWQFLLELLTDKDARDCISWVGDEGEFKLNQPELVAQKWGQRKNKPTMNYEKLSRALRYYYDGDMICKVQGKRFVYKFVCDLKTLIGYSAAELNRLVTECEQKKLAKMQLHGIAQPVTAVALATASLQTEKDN
As to conditions: protein: recombinant; tags: N-terminal GST; dsDNA, one strand shown. In a few lines:
as §1

A further assay deals with T4, ERG (Homo sapiens, UniProt P11308 1-479).
T4 sequence: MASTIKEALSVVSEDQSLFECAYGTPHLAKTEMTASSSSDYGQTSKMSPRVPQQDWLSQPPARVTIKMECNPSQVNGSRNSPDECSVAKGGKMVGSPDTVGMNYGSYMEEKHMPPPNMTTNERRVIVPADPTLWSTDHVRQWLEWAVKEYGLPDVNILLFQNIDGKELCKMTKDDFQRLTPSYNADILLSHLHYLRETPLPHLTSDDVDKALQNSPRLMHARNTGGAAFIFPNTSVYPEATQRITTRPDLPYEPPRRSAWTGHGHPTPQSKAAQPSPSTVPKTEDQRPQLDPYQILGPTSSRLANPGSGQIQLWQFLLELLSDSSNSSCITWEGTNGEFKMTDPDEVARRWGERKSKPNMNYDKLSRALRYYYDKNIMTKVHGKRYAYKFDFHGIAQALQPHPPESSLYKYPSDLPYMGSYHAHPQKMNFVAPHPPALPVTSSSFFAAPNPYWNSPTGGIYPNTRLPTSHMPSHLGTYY
As to conditions: protein: recombinant; tags: N-terminal GST; dsDNA, one strand shown. The essentials: as §1

A further assay concerns the target ELF1 (Homo sapiens, UniProt P32519 1-619). To be noted: protein: recombinant; tags: N-terminal GST; dsDNA, one strand shown. In a few lines: as §1
The target in a further assay is SPI1 (Homo sapiens, UniProt P17947 1-270). As to conditions: protein: recombinant; tags: N-terminal GST; dsDNA, one strand shown. The essentials:
as §1

The target in the next assay is SPIB (Homo sapiens, UniProt Q01892 1-262). As to conditions: protein: recombinant; tags: N-terminal GST; dsDNA, one strand shown. In a few lines: as §1
The next assay deals with T5, FEV (Homo sapiens, UniProt Q99581 1-238).
T5 sequence: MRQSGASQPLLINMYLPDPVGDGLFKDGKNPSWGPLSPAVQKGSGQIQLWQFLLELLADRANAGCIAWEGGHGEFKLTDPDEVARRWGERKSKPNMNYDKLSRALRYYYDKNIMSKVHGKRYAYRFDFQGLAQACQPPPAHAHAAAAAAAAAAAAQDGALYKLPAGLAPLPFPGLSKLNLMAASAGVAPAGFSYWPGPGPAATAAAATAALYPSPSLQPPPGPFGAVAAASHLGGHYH
To be noted: protein: recombinant; tags: N-terminal GST; dsDNA, one strand shown. The essentials: as §1

The target of another assay is ETV5 (Homo sapiens, UniProt P41161 1-510). As to conditions: protein: recombinant; tags: N-terminal GST; dsDNA, one strand shown. In a few lines: as §1
Another assay has as its target HSF1 (Homo sapiens, UniProt Q00613 1-529). To be noted: protein: recombinant; tags: N-terminal GST; chain copies: 3; dsDNA, one strand shown. The essentials: as §1
In the next assay the target is T6, SPIC (Homo sapiens, UniProt Q8N5J4 1-248).
T6 sequence: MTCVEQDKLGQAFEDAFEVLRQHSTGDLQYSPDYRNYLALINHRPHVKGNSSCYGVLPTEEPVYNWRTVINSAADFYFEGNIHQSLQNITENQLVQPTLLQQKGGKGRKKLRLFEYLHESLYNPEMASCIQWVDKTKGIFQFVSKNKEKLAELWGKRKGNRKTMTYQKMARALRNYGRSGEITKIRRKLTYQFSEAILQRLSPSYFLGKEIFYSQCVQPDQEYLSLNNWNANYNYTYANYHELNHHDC
To be noted: protein: recombinant; tags: N-terminal GST; dsDNA, one strand shown. In a few lines:
as §1

The target in another assay is ELF4 (Homo sapiens, UniProt Q99607 1-663). As to conditions: protein: recombinant; tags: N-terminal GST; dsDNA, one strand shown. The essentials:
as §1

A further assay has as its target T7, ELK4 (Homo sapiens, UniProt P28324-2 1-405).
T7 sequence: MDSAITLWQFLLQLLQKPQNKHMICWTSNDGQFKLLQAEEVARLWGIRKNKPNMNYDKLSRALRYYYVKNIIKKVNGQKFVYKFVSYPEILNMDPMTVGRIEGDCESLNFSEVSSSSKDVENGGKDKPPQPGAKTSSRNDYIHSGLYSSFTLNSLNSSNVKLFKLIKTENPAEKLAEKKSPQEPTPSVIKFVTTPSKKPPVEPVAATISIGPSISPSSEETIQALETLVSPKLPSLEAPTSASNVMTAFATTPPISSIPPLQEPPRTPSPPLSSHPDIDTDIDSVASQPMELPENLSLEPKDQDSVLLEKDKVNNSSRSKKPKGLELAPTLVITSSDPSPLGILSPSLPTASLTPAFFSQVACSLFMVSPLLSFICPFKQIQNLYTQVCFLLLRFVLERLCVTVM
As to conditions: protein: recombinant; tags: N-terminal GST; dsDNA, one strand shown. In a few lines:
as §1

The target in the next assay is T8, ETV2 (Homo sapiens, UniProt O00321 1-342).
T8 sequence: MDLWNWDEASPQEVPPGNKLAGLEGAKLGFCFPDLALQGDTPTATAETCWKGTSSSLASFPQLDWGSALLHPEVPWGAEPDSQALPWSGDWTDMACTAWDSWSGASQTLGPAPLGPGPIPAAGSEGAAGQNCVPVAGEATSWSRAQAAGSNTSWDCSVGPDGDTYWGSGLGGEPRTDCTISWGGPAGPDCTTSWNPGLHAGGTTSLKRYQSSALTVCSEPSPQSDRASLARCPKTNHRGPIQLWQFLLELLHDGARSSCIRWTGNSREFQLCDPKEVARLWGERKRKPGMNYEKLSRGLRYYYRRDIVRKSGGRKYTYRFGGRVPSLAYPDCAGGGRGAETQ
To be noted: protein: recombinant; tags: N-terminal GST; dsDNA, one strand shown. In a few lines:
as §1

A further assay addresses T9, ELF3 (Homo sapiens, UniProt P78545 1-371).
T9 sequence: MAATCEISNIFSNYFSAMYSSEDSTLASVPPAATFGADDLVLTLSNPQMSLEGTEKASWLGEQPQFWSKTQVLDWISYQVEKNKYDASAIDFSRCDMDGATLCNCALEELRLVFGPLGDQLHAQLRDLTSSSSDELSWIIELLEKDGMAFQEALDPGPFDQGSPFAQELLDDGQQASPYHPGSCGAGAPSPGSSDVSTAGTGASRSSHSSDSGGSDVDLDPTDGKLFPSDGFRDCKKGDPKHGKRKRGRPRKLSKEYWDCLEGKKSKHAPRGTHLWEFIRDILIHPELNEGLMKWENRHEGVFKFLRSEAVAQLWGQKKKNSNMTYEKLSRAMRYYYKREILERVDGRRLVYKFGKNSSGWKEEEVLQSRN
As to conditions: protein: recombinant; tags: N-terminal GST; dsDNA, one strand shown. In a few lines: as §1

Another assay addresses ETV1 (Homo sapiens, UniProt P50549 1-477). To be noted: protein: recombinant; tags: N-terminal GST; dsDNA, one strand shown. In a few lines:
as §1

Chain of ELF4 (Q99607 whole entry): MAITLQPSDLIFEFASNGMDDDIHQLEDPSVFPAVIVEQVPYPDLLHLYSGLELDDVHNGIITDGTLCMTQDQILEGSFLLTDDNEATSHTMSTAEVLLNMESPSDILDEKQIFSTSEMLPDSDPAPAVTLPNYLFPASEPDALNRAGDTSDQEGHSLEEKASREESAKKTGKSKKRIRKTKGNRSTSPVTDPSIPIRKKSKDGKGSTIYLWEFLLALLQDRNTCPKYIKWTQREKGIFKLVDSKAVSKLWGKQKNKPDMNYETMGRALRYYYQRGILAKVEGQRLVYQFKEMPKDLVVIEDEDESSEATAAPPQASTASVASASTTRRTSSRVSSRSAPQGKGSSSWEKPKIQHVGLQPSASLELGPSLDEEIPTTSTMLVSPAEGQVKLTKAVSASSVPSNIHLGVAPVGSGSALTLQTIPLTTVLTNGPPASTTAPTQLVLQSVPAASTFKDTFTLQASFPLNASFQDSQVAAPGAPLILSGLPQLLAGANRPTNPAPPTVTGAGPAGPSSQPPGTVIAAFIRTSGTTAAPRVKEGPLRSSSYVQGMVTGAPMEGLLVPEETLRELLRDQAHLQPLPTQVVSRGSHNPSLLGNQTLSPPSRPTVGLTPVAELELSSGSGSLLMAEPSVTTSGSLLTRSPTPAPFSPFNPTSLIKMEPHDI
Chain of SPIB (Q01892 whole entry): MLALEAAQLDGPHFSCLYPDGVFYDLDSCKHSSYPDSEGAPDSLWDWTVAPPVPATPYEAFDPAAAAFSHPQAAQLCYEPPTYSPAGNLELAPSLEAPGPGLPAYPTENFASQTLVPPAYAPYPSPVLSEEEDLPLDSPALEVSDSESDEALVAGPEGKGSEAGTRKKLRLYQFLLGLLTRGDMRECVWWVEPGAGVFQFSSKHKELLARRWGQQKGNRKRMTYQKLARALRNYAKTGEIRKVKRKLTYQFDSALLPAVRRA
Chain of ETV5 (P41161 whole entry): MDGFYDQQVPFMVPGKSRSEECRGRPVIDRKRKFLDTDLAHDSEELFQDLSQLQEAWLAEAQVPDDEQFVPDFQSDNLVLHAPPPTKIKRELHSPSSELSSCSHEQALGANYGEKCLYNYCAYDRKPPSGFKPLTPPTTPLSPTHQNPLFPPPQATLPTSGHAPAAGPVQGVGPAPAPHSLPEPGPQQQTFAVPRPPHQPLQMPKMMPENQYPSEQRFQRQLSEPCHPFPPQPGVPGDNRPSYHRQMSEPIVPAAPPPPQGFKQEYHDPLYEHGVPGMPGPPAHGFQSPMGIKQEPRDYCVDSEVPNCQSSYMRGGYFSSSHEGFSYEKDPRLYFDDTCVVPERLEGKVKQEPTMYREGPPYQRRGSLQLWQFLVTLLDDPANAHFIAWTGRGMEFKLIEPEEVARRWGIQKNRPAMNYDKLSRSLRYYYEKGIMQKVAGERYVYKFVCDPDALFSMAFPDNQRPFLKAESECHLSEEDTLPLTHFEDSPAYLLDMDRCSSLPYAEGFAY
Chain of ELF1 (P32519 whole entry): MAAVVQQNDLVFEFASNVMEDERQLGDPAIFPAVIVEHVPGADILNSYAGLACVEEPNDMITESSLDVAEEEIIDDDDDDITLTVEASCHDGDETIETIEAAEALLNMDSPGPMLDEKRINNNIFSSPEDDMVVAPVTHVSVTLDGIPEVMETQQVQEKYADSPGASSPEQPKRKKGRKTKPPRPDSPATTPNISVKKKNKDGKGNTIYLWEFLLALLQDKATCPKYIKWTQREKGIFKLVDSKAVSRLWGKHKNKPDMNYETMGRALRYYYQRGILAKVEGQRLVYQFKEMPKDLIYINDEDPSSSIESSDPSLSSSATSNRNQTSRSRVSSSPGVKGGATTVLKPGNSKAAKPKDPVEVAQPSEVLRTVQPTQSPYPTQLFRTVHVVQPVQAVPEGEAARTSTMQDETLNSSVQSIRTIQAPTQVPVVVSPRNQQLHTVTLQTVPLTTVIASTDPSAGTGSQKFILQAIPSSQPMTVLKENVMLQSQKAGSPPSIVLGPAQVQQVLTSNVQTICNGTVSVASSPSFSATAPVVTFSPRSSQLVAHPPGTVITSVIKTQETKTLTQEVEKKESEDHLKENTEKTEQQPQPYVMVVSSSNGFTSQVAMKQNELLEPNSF
Chain of HSF1 (Q00613 whole entry): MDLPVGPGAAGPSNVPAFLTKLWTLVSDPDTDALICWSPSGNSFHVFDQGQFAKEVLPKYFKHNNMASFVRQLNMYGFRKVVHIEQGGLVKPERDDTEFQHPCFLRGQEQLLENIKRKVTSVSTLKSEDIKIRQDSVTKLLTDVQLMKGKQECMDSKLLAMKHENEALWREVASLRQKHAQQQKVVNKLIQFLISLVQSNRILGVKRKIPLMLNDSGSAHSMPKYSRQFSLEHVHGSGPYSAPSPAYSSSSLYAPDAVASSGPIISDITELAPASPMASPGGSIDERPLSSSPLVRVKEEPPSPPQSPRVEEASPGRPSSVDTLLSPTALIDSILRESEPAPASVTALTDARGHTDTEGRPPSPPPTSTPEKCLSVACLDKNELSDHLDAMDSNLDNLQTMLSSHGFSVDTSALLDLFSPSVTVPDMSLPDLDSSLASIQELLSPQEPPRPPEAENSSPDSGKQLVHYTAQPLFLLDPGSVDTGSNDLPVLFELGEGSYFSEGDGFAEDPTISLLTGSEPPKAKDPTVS
Chain of ETV1 (P50549 whole entry): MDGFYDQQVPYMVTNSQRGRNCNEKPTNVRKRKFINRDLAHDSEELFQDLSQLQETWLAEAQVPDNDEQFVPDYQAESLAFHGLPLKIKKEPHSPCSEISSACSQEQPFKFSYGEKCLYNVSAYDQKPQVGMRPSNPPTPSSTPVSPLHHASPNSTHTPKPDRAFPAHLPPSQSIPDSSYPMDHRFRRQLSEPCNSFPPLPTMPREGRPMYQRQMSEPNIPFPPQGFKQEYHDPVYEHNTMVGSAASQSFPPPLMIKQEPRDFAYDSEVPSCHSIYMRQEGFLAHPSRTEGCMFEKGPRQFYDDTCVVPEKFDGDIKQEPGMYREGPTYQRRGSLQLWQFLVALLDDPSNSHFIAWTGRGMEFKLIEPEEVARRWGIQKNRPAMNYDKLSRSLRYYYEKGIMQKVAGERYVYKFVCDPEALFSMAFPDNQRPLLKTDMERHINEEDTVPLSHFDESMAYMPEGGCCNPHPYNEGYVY

As to CCTGGG, the binding signal with FLI1 is 1.16 fold enrichment (6-mer frequency, TF over GST control); with ELK1 it was 1.18 fold enrichment (6-mer frequency, TF over GST control); with GABPA, 1.15 fold enrichment (6-mer frequency, TF over GST control); in the assay with ERG, 1.16 fold enrichment (6-mer frequency, TF over GST control); in the assay with ELF1, 1.18 fold enrichment (6-mer frequency, TF over GST control); in the assay with SPI1 it was 1.11 fold enrichment (6-mer frequency, TF over GST control). For the same sequence, the binding signal with SPIB is 1.08 fold enrichment (6-mer frequency, TF over GST control); with FEV it was 1.05 fold enrichment (6-mer frequency, TF over GST control); with ETV5, 1.05 fold enrichment (6-mer frequency, TF over GST control); in the assay with HSF1 it was 1.01 fold enrichment (6-mer frequency, TF over GST control); in the assay with SPIC it was 1.05 fold enrichment (6-mer frequency, TF over GST control); with ELF4 it was 1.09 fold enrichment (6-mer frequency, TF over GST control). Besides, the binding signal was 1.08 fold enrichment (6-mer frequency, TF over GST control) in the assay with ELK4; 1.29 fold enrichment (6-mer frequency, TF over GST control) in the assay with ETV2; 1.06 fold enrichment (6-mer frequency, TF over GST control) with ELF3; 1.16 fold enrichment (6-mer frequency, TF over GST control) with ETV1.
